High-throughput results (PubChem BioAssay)
This is a sample that favours compounds with a hit; in the whole collection about 1.6% have one here.
KCNQ2 enhance – KCNQ2 (rat) channel potentiation | O88943 | CHO-K1 KCNQ2, FluxOR thallium flux fluorescence; stronger effect = higher value | B-score at 10 µM | hit rate 0.54% among 310,000 | AID 2239;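 active = fluorescence ratio B-score at least 3 SD of library B-scores, with initial fluorescence B-score within 3 of them, cut at about 5.3 in these data; same plate scores as AID 2156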;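 note: B-score of peak minus minimum over baseline fluorescence ratio after K+ and Tl+ stimulus; positive B-score means potentiation of KCNQ2 with more thallium influx and brighter signal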
Target sequence (O88943 whole entry, looked up): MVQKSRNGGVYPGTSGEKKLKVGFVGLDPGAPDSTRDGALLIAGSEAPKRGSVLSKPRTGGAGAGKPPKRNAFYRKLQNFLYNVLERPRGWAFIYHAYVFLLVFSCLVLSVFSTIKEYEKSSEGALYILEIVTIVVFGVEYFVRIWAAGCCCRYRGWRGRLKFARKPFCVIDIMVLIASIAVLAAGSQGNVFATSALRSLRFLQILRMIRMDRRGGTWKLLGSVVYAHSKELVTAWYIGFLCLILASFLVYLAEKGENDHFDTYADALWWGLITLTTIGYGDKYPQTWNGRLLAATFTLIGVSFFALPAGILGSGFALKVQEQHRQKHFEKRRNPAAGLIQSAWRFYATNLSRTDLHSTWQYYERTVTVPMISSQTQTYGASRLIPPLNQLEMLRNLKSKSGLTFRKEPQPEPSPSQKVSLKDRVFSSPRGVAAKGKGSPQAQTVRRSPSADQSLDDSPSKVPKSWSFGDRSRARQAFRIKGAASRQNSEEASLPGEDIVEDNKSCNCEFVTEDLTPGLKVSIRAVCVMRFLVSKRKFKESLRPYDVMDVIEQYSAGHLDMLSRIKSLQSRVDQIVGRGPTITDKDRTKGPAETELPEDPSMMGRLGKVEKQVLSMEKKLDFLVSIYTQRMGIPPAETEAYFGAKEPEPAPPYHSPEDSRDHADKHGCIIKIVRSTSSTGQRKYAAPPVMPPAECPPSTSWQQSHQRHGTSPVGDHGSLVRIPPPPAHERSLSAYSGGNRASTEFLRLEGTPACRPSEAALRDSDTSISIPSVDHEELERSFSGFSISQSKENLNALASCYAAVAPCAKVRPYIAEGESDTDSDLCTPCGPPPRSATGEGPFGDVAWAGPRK
KCNQ2 block – inhibitors of rat KCNQ2 potassium channel; CHO-K1 KCNQ2, FluxOR thallium flux, 20 min; stronger effect = lower value; B-score at 10 µM; hit rate 1.1% among 310,000;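 active = fluorescence ratio B-score at most minus 3 library SDs, with starting brightness B-score within 2 library SDs, cut at about -5.5 in these data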
* hit, by the source's call; i = inactive; / = not tested or not shown.

SMILES | KCNQ2 enhance | KCNQ2 block
Fc1ccc(Nc2nnc(C(F)(F)F)s2)cc1 | 0.5 | i
CCOc1ccc(Nc2ccnc3cc(Cl)ccc23)cc1 | / | i
Cc1ccccc1C(=O)Nc1ccnn1C1CCN(Cc2cnn(C(C)C)c2)CC1 | 1.29 | i
COc1cc(-c2cc(C(=O)Nc3ccc(N4CCOCC4)cc3)c3ccccc3n2)cc(OC)c1OC | / | i
Cc1nn(-c2ccccc2)c(Cl)c1C(=O)Nc1nnc(C2CCCC2)s1 | / | i
CC(C)c1ccc(Oc2cccc(C(=O)/C(C#N)=C/N(C)C)c2)cc1 | -6.2 | -6.2*
O=C(c1nc2ccccn2c1CNCCn1ccc2ccccc21)N1CCOCC1 | 0.18 | i
COc1ccccc1N(Cc1ccccc1)S(=O)(=O)c1cccc(C(=O)Nc2ccc(C)cn2)c1 | -7.14 | -7.14*
C=CCn1c(=S)[nH]c2sc3c(c2c1=O)CCC3 | 2.5 | i
CCOC(=O)CC1(NC(=O)c2cc(COc3cccc(OC)c3)on2)CCCCC1 | -7.01 | -7.01*
O=C1C2=C(CCCC2)C(=O)N1c1cccc(OCCBr)c1 | 7.77* | i
COc1ccc(NC(=O)CSCC(=O)N(C)CC(=O)Nc2cccc3ccccc23)cc1 | 0.22 | i
COC(=O)c1ccc(OC)c(CSc2nnc(COc3ccc(OC)cc3)o2)c1 | / | i
CC1(C)CC(NS(=O)(=O)c2ccc(Cl)cc2)CC(C)(C)N1 | 0.84 | i
Cc1cccc(C)c1OC(=O)CCN1C(=O)C2C3C=CC(C4CC34)C2C1=O (centres undefined) | / | i
O=C(Nc1cc(Cl)cc(Cl)c1)C(c1ccccc1)N1CCCCC1 (centres undefined) | -6.41 | -6.41*
C(=N\Nc1nc(N2CCCCCC2)nc(N2CCCCCC2)n1)/c1ccccc1 | -5.8 | -5.8*
COc1ccc(C(=O)CC(=O)c2ccccc2)cc1 | 0.38 | i
CN(C)/C(=N\S(=O)(=O)c1ccccc1)c1ccccc1 | / | i
Cc1c(CCOC(=O)CC23CC4CC(CC(C4)C2)C3)sc[n+]1Cc1ccccc1 | -5.6 | -5.6*
Cn1c(NCc2c[nH]c3ccccc23)nc2ccccc21 | / | i
Cc1cc(C)nc(NCC(O)COc2ccccc2C)n1 (centres undefined) | -5.86 | -5.86*
CC(C)(CN1CCc2ccccc2C1)NS(=O)(=O)c1ccc(Cl)cc1 | / | i
CCCCC(=O)Nc1ccc2c3c(cccc13)CC2 | 18.5* | i
COc1cc(/C=N/O)ccc1OCc1ccc(Cl)cc1 | / | i
SMILES | KCNQ2 enhance | KCNQ2 block
COc1ccc(C(=O)Nn2c(SCc3cccc([N+](=O)[O-])c3)nc3ccccc3c2=O)cc1 | / | i
Cc1sc2ncnc(N3CCC(C(=O)Nc4ccccc4C(C)(C)C)CC3)c2c1C | / | i
O=C(COC(=O)CC(c1ccccc1)c1ccccc1)Nc1cccc(F)c1 | / | i
COc1cc(-c2cc(C(=O)Nc3nc4ccccc4s3)c3ccccc3n2)cc(OC)c1OC | / | i
O=C(CSc1nnc(NC(=O)C2CC(=O)N(c3ccc(F)cc3)C2)s1)NCC1CCCO1 (centres undefined) | / | i
Cc1csc2nc(CN3CCN(CC(=O)N(C)C)CC3)cc(=O)n12 | 1.07 | i
CCOC(=O)/C(=C\c1ccc(Cl)cc1)c1nc2sc(C)c(C)c2c(=O)[nH]1 | -6.93 | -6.93*
Cc1ccccc1C(=O)Nc1ccccc1N1CCCCC1 | / | i
Cc1ccc(-c2c(C(=O)N/N=C/c3c[nH]c4ccccc34)nnn2-c2nonc2N)cc1 | 1.18 | i
COc1ccc(OCCOCCOc2ccc(C)cc2[N+](=O)[O-])cc1 | / | i
O=C(NC1CC1)C1CC(=O)N(c2cccc(Cl)c2)C1 (centres undefined) | / | i
Nc1ccc(/C=C/C(=O)c2cccs2)cc1 | -6.86 | -6.86*
CC(=O)c1cnn(-c2ccccc2)c1C | 2.25 | i
O=C(NCCC1CCCCN1S(=O)(=O)c1cccs1)C(=O)Nc1cccc(F)c1 (centres undefined) | / | i
COc1ccc2nc(/N=C\N(C)C)sc2c1 | / | i
COC(=O)c1ccc(OC)c(CSc2nnc(COc3cccc(C)c3)o2)c1 | -6.07 | -6.07*
O=C(Nc1ccccc1)c1nccn1Cc1ccc(F)cc1 | / | i
Cc1cccc(CN2CCN(C(c3ccccc3)c3ccc(Cl)cc3)CC2)c1 (centres undefined) | -5.94 | -5.94*
Cc1ccc(-c2csc(NC(=O)CN3CCOCC3)n2)cc1C | 0.31 | i
CN(NS(=O)(=O)c1ccc(F)cc1)c1ncc(C(F)(F)F)cc1Cl | 0.59 | i
COc1ccc(-c2noc(-c3cccnc3)n2)cc1OC | / | i
CCCCn1c(N)c(N(CC(C)C)C(=O)CSCc2c(C)noc2C)c(=O)[nH]c1=O | / | i
COC(=O)c1ccc(CN2C(=O)NC(CC(C)C)C2=O)cc1 (centres undefined) | 1.88 | i
CCOc1ccc2ccccc2c1CNc1nnnn1C | -6.01 | -6.01*
O=C(Oc1ccccc1)c1cc2ccccc2oc1=O | / | i
SMILES | KCNQ2 enhance | KCNQ2 block
Cc1nc2c(C(=O)NCc3ccccc3Cl)c[nH]n2c(=O)c1Cl | / | i
O=C(Nc1ccc(F)cc1)c1sc(Cl)nc1-c1ccccc1 | / | i
CCc1ccc(NC(=O)CSCc2nc(N)nc(Nc3ccccc3CC)n2)cc1 | 15.5* | i
Cc1ccc(S(=O)(=O)N2CCCC2CNC(=O)c2ccc3c(c2)OCO3)cc1 (centres undefined) | 0.51 | i
COc1ccc(CNCC(O)(c2ccc(Cl)cc2)c2ccc(Cl)cc2)cc1OC | / | i
O=C(Nc1ccc(Cl)cc1)Nc1ccc(N2CCOCC2)cc1 | / | i
CCOC(=O)C1CCN(Cc2ccccn2)CC1 | / | i
O=C(O)c1cccc(N/N=C/c2cc(Br)cc(Br)c2O)c1 | 5.83* | i
COC(=O)CCSc1nc(N2CCOCC2)c2c(c1C#N)CC(C)(C)OC2 | 1.84 | i
COc1ccc(Cc2nc(C(=O)Nc3ccc(Cl)cc3)cs2)cc1 | -5.82 | -5.82*
C[C@@H](C(=O)Nc1ccc2ccccc2c1)[C@H]1C[C@]1(C)[C@H](NC(=O)OCc1ccccc1)c1ccccc1 | -5.89 | -5.89*
CC(=O)Nc1ccc(S(=O)(=O)NC(C(=O)O)C(C)O)cc1 (centres undefined) | / | i
O=C(NCc1ccc(Cl)cc1)N1CCN(Cc2ccccc2)CC1 | / | i
C=CCn1c(COc2ccccc2)nnc1SC(C)C(=O)N/N=C/c1cc(Cl)ccc1O (centres undefined) | -7.58 | -7.58*
CCn1c(NCc2c[nH]c3ccccc23)nc2ccccc21 | -6.51 | -6.51*
COC(=O)C(CC(=O)c1ccc(Cl)cc1)c1ccc(C)cc1 (centres undefined) | -6.5 | -6.5*
COC(=O)C1=C(C)N(C2CCCCC2)C(=O)/C1=C\c1cccs1 | / | i
CCn1c(SCc2c(Cl)cccc2Cl)nc2nc3c(cc2c1=O)CCCC3 | -6.7 | -6.7*
CCOc1ccccc1NC(=O)c1cccc2ccccc12 | -5.55 | -5.55*
C=CCN(CC=C)C(=S)NC(=O)c1ccc([N+](=O)[O-])cc1 | 7.2* | i
CCOC(=O)C1(CC2CC2)CCN(Cc2ccc(C(=O)OC)cc2)CC1 | / | i
CN(C)c1ccc(-c2sc(Nc3ccccc3)n[n+]2-c2ccc(F)cc2)cc1 | / | i
